NALP1 inh: NALP1 inhibition. S. cerevisiae NALP1/ASC/caspase-1 growth, X-gal OD620, 72 h. inhibition, % at 10 µM. hit rate 0.61% among 280,000; in the data active = inhibition mostly above about 24%, no sharp cut-off; inactive = mostly below about 32%
SKKanGAS inh: blocks kanamycin growth of S. pyogenes SKKanGAS strain; BacTiter-Glo, 6 h; inhibition, % at 7.5 µM; hit rate 1.3% among 300,000; AID 1662;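 active = mean replicate score, as percent of positive control median, at least 50; inconclusive = mean below 50 but one replicate at or above 50; inactive = mean and every replicate below 50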;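 also: strain carries kanamycin resistance gene driven by streptokinase promoter and grows in 40 µg/ml kanamycin; loss of luminescence reflects streptokinase promoter inhibition or plain growth inhibition; 0% = median of DMSO wells and 100% = positive control at its reference dose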
PfHsp90 yeast 2: reduces growth (ATP signal) of yeast expressing P. falciparum Hsp90; inhibition, % at 9.4 µM; hit rate 0.32% among 310,000; S. cerevisiae expressing PfHsp90, BacTiter-Glo ATP, 48 h; yeast lacking PDR1 and PDR3 efflux regulators;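 active = every replicate shows inhibition above about 80%, whatever the replicate mean, limit read from the data; inconclusive = mean inhibition reaches the set limit but some replicate falls short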;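 also: 0% = DMSO neutral controls and 100% = 20 µM radicicol positive controls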
tim10-1 inh: inhibits growth of tim10-1 mutant yeast. S. cerevisiae tim10-1 ts strain growth, BacTiter-Glo, 24 h. inhibition, % at 20 µM. hit rate 2.2% among 330,000. AID 463190;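 active = inhibition of at least 40%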;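 also: mutant grown at 25 °C; 0% = DMSO wells with yeast and 100% = wells holding no yeast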
tim23-1 inh: tim23-1 yeast growth inhibition | hit rate 1.3% among 330,000 | AID 463212 | S. cerevisiae tim23-1 growth, BacTiter-Glo luminescence, 24 h | inhibition, % at 20 µM;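 active = growth inhibition of the mutant yeast at or above 50%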;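 also: temperature-sensitive mutant grown at 25 °C; plate controls were DMSO-treated mutant yeast for no effect and medium wells lacking yeast for full effect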
TIM10 inh: inhibits growth of TIM10 yeast strain; hit rate 1.4% among 330,000; AID 463195; S. cerevisiae TIM10 strain growth, BacTiter-Glo luminescence, 24 h; inhibition, % at 10 µM;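 active = inhibition of 40% or more at the single tested concentration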;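 also: wild-type TIM10 isogenic control strain grown at permissive 25 °C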
TIM10 conf: TIM10 yeast growth inhibition, confirmed | shares compounds with TIM10 inh | S. cerevisiae tim10 strain growth, BacTiter-Glo luminescence, 24 h | inhibition, % at 10 µM | hit rate 63% among 4,600;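 active = inhibition of yeast growth at or above a set limit in either of two replicates at 10 µM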;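 also: this counterscreen used the strain with wild-type TIM10; 0% = yeast with DMSO and 100% = medium wells lacking yeast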
The depositor's hits bear a star; u = inconclusive; x = not tested or not shown. Hits are enriched below; roughly 4.8% of the tested compounds scored in any of these assays.

SMILES	NALP1 inh	SKKanGAS inh	PfHsp90 yeast 2	tim10-1 inh	tim23-1 inh	TIM10 inh	TIM10 conf
CCCCOc1cccc(/C=N/NC(=O)c2csc(C)c2C)c1	12	9	-15	32	17	48*	27
Cc1cc(C)cc(NC(=O)C2(c3ccccc3)CC2(Cl)Cl)c1 (stereo unspecified)	18	19	-31	37	38	41*	40*
COc1ccc(-n2nc([N+](=O)[O-])c(=NCCCN3CCCC3=O)n2O)cc1	7	3	-3	-4	18	-4	x
COc1ccc(C(=O)Oc2cc3c4c(c2)C(C)=CC(C)(C)N4C(=O)C3=O)cc1OC	12	-2	3	38	45	46*	48*
Cn1c(SCC(=O)N/N=C/c2ccc([N+](=O)[O-])s2)nnc1-c1ccccc1	42	8	u	28	43	71*	82*
COC(=O)c1sc(=S)n(Cc2ccccc2)c1C	28	-1	-26	28	33	-12	x
N#C/C(=C\c1ccc(O)cc1)C(=O)N1CCCC1	18	-6	11	-3	19	5	x
CCc1cc(=O)oc2cc(C)cc(OC(C)C(=O)NCc3ccncc3)c12 (stereo unspecified)	25	-2	13	10	7	2	x
CNc1nc2ccccc2n1/N=C/c1cccc(OC)c1OC	7	-11	x	30	50	48*	29
Oc1cc(OCc2ccccc2)ccc1-c1[nH]ncc1-c1ccccc1	11	73*	105*	-25	30	50*	46*
CCN(CC)S(=O)(=O)c1ccc(NC(=O)CSc2nnc(-c3cccc(OC)c3)n2C)cc1	-17	7	15	10	-10	4	x
C/C(CC(=O)Nc1cc(C)ccn1)=N\NC(=O)c1cccc(C)c1	0	-2	7	4	-1	-15	x
O=C(COc1cccc(NC(=O)c2ccccc2)c1)c1ccc(F)cc1	19	-10	-29	-5	8	42*	34*
CCOc1ccc2ccccc2c1C(=O)N[C@@H]1C(=O)N2[C@@H]1SC(C)(C)[C@@H]2C(=O)O	2	17	-25	1	0	-1	x
CCCn1c(O)c(/C=C2\C=NN=C2c2ccccc2)sc1=S	24	3	x	39	8	42*	24
O=C(N=C1c2ccccc2CN1c1ccc(F)c(F)c1)c1cccnc1	-19	x	0	33	42	49*	13
CC(NC(=S)Nc1ccc(OC(F)F)c(Cl)c1)C(C)(C)C (stereo unspecified)	6	27	13	38	30	51*	38*
COc1ccc(NC(=O)c2cc3c(-c4ccc(OC)c(OC)c4)nn(C)c3s2)cc1OC	16	38	-30	34	35	40*	27*
CC1(C)Oc2ccc3ccc(=O)oc3c2/C(=C/NC2CCCCC2)C1=O	6	21	-3	40	-1	54*	42*
CC(C)c1ccc(S(=O)(=O)N2CCN(C(=O)C3=COCCO3)CC2)cc1	x	x	-10	5	10	97*	1
COc1cc2cnc(-c3ccccc3)c(C(=O)c3ccc(OCc4ccccc4)cc3)c2cc1OC	x	x	-16	20	31	11	x
Cc1nc2ccccc2c(N)c1C(=O)/C=C/c1ccccc1	18	0	-3	4	32	4	x
CC(Sc1nnc(N)s1)C(=O)NC1CCCCC1C (stereo unspecified)	x	35	x	-14	-3	1	x
O=C(O)CC(=O)Nc1cc(Cl)ccc1O	-10	5	1	-10	-11	3	x
CCCCCCn1cnc2c(oc3nc4c(cc32)CCCC4)c1=O	35	-15	0	9	11	43*	-2
SMILES	NALP1 inh	SKKanGAS inh	PfHsp90 yeast 2	tim10-1 inh	tim23-1 inh	TIM10 inh	TIM10 conf
O=C1c2ccccc2C(=O)N1SC1CCCCC1	-10	-1	106*	33	10	65*	83*
NNc1nc(Nc2ccc([N+](=O)[O-])cc2)nc(N2CCCCCC2)n1	12	82*	-10	33	42	97*	25
CC1CCN(c2ccccc2NC(=S)NC(=O)c2ccco2)CC1	x	18	-3	34	34	43*	40*
O=C(NCC(=O)N(c1ccccc1)C(C(=O)NC1CCCCC1)c1ccncc1)c1ccco1 (stereo unspecified)	-5	-6	-5	9	3	-10	x
CCn1c(SCC(=O)c2[nH]c(C)c(C(C)=O)c2C)nnc1-c1ccncc1	18	-13	-38	4	3	-10	x
C=CCNC(=O)/C(C#N)=C/c1cn(-c2ccccc2)nc1-c1ccc(OC)c([N+](=O)[O-])c1	25	6	-9	x	x	x	x
O=C(N/N=C/c1ccccn1)c1ccc(N/N=C/c2ccccn2)cc1	-11	1	2	28	18	62*	34*
O=C1C(=Cc2cccs2)Oc2ccccc21	x	x	20	x	x	x	x
Fc1ccc(-c2ccnc3nc(N4CCOCC4)nn23)cc1	7	0	x	26	1	-5	x
O=C(COC(=O)c1ccccc1Nc1ccc(SC(F)F)cc1)NC1CC1	26	41	5	31	27	51*	37*
N#CC1(NC(=O)CSc2nnc3n2CCCCC3)CCCCC1	x	x	9	-3	-5	81*	7
COc1ccc(S(=O)(=O)N(Cc2nc3ccccc3c(=O)[nH]2)C2CCCC2)cc1	10	0	-5	30	30	42*	13
CCOc1c(Cl)cc(CNCC(O)c2ccccc2)cc1OC (stereo unspecified)	3	-8	3	10	-3	0	x
Cc1[nH]n(-c2ccccc2)c(=O)c1Sc1ccc(Cl)cc1	-3	-1	-8	13	21	19	x
CN(C)S(=O)(=O)Oc1ccc(C(=O)Nc2cccc(Cl)c2)cc1	11	3	-22	25	47	47*	45*
O=C(Nc1ccc(OC(F)(F)F)cc1)Nc1cccc([N+](=O)[O-])c1	59*	19	17	29	36	45*	34*
CCOC(=O)c1nnn(-c2ccc([N+](=O)[O-])cc2[N+](=O)[O-])c1C	-8	5	12	23	44	41*	37*
O=C(O)COc1ccc(/C=N/n2cnc3scc(-c4cccs4)c3c2=O)cc1	26	x	-2	x	x	x	x
CC(C)(C)CC(C)(C)NC(=O)Nc1cccc([N+](=O)[O-])c1	1	17	-2	39	50	46*	45*
CCCC(=O)C1=C(O)C(C(=O)OC)C(C)(C)CC1=N (stereo unspecified)	10	-5	3	-1	0	3	x
O=C(Nc1ccc(NC(=O)c2ccccc2F)cc1)c1cccs1	x	x	x	-18	47	45*	26
Cc1ccnc(NC(=O)CCC(=O)N(CC(=O)NC2CCCCC2)C2CCCC2)c1	x	6	-35	-1	16	6	x

Bioassay records as filed in PubChem.
